These results are taken from PubChem BioAssay AID504847 (National Center for Advancing Translational Sciences (NCATS), 2011).

SMILES strings stand for the structures. Screen size: about 400,000 compounds; about 3,700 (0.93%) were called active. Not shown: some 3% with an inconclusive outcome. The sample holds actives, similar compounds and a random draw of the others, so the mix is not that of the screen. Calls come from the whole dose curve; as a rule, active = well fitted inhibition curve with a large enough effect; inconclusive = small, poorly fitted or top-dose-only effect, or another doubt; inactive = no such curve, though single readings can be large or run the other way.
% is set by controls: 0 for no effect and ±100 for the full control effect; potency is the fitted concentration of half-maximal effect.

Vitamin D3 receptor (Homo sapiens), sequence (P11473 whole entry, looked up): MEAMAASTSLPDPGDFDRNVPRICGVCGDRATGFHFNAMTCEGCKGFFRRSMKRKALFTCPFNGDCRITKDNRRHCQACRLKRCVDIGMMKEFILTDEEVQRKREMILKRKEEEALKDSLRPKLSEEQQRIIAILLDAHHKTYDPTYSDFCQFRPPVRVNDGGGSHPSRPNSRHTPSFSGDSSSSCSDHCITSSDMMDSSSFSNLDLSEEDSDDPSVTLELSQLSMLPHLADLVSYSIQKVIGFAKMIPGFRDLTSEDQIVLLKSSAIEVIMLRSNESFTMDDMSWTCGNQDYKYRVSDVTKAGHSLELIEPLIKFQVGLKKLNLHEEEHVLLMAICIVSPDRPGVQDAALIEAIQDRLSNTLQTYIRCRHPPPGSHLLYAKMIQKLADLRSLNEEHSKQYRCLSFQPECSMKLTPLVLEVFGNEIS

The assay has as its target Vitamin D3 receptor (Homo sapiens) (UniProt P11473). Nature of the assay: Inhibitors of the vitamin D receptor (VDR): qHTS. To be noted: VDR-SRC2-3 peptide fluorescence polarization, 2 h; max response, negative = inhibition: hits give low values. The method in brief:
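Signal is fluorescence polarization, reporting how far test compounds block the interaction of VDR with the SRC2-3 coregulator peptide after a 2 h room-temperature incubation.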
A general note: In qHTS, concentration-response curves come from the screen itself.
`CN(C)C(=S)N=c1ssc(=S)n1Cc1ccco1`: the Potency was 44.7 µM (active).
For the compound `O=C(c1cccc(F)c1)N1CCC2(CCCN(Cc3ccncc3)C2)CC1`, the max response, negative = inhibition was -10.4% (inactive).
`Cc1cc(C)c(NC(=O)c2cc3sc(Cl)cc3n2C)c(C)c1`: the max response, negative = inhibition is -11% (inactive).
On to `Cc1[nH]c(=O)c(C(=O)/C=C/c2ccccc2)c2c1CCCC2`, for which the max response, negative = inhibition was -23.7% (inactive).
Same read-out and setting: for `CCN1CCN(c2cc(C)c3cc(NC(=O)c4cc(Cl)ccc4OC)ccc3n2)CC1` the value was -8.13% (inactive); for `COc1ccc(S(=O)(=O)NCc2cccn2Cc2cccc(C)c2)cc1`, -9.31% (inactive).
For the compound `CCCCCCC1(C)NC(c2ccc3c(c2)OCO3)=CC(c2ccccc2O)N1` (stereo unspecified), the max response, negative = inhibition is -18% (inactive).
`CCCCC(=O)NCc1ccc(F)cc1`: the Potency is 3.16 µM (active).
In the case of `C=C(C(C)=O)C(O)c1ccc([N+](=O)[O-])cc1` (stereo unspecified), the Potency was 50.1 µM (active).
Regarding `O=C(Oc1ccccc1C(=S)N1CCCCC1)c1cc([N+](=O)[O-])cc([N+](=O)[O-])c1`, the Potency is 89.1 µM (active).
Regarding `Cc1cc(C)nc(NC(=O)/C=C/c2ccc(Cl)cc2)n1`, the max response, negative = inhibition is -4.04% (inactive).
For `O=C(C1CCC(Cn2c(=O)c3sccc3n(Cc3ccccc3F)c2=O)CC1)N1CCCCC1` (stereo unspecified), the max response, negative = inhibition was 8.9% (inactive).
In the case of `CCOC(=O)c1c(C)oc2nc(C)nc(N3CCN(c4ccc(OC)cc4)CC3)c12`, the max response, negative = inhibition was 5.63% (inactive).
`O=C(Nc1ccc2ccccc2c1[N+](=O)[O-])c1ccccc1`: the max response, negative = inhibition was -2.31% (inactive).
Consider `CCN(CC)c1nc(C#N)nc(OC)n1`, for which the max response, negative = inhibition is -23.3% (inactive).
Regarding `O=C(NC1CC(=O)N(c2ccc(Cl)cc2)C1)C1CCCC1` (stereo unspecified), the max response, negative = inhibition was -5.32% (inactive).
Consider `COc1ccc(-c2nc3nc(C)cc(C)n3c2Nc2c(C)cccc2C)cc1`, for which the max response, negative = inhibition was -18.2% (inactive).
For the compound `c1ccc(Cn2nnc3c(N4CCCCC4)ncnc32)cc1`, the max response, negative = inhibition was 7.87% (inactive).
Take `C[C@]12CC[C@@H]3c4ccc(O)cc4C[C@@H](CCCCCCCCCS(=O)CCCC(F)(F)C(F)(F)F)C3[C@@H]1CC[C@@H]2O` (stereo partly specified): the max response, negative = inhibition is -2.01% (inactive).
The same measure, in the same setting: for `COc1ccccc1Nc1nc(N)nc(N)c1S(=O)(=O)c1ccccc1` the value was 15.2% (inactive); for `Cc1cccc(OP(=O)(Nc2c(C)n(C)n(-c3ccccc3)c2=O)Oc2cccc(C)c2)c1`, 10.3% (inactive); for `CN(C)c1ccc(/C=N/NC(=O)C(O)c2ccc(Br)cc2)cc1` (stereo unspecified), 5.61% (inactive).
Take `CCOc1ccc(NC(=O)CSc2nnc3c(n2)[nH]c2ccc(S(=O)(=O)N4CCOCC4)cc23)cc1`: the max response, negative = inhibition is 3.89% (inactive).
`CCN(CC)S(=O)(=O)c1ccc2c(c1)nc(CN(C)C(=O)Nc1ccc(Cl)cc1)n2C`: the max response, negative = inhibition is 11% (inactive).
`Cc1cc(NC(=O)CSc2ncc(C(=O)Nc3ccc(Cl)cc3)c(=O)n2C)no1`: the max response, negative = inhibition was 4.19% (inactive).
For the compound `Cc1ccc(-c2cc(C(=O)NC3CCN(Cc4ccccc4)CC3)c3ccccc3n2)cc1`, the max response, negative = inhibition is -7.79% (inactive).
On to `CCCCOc1ccc(Cn2c(=O)oc3ccc(C)cc32)cc1OC`, for which the max response, negative = inhibition was -6.99% (inactive).
The same measure, in the same setting: for `COc1ccc(N(CC(=O)Nc2cc(OC)ccc2OC)S(=O)(=O)c2c(C)noc2C)cc1` the value was 5.52% (inactive).
Turning to `Cc1ccc(S(=O)(=O)N2CCN(C(=O)N3CCOCC3)CC2)c(C)c1`, the max response, negative = inhibition is -13.6% (inactive).
Take `Cc1ccc(OCC(=O)Nc2ccc(Cl)c(-c3nc4ccccc4[nH]3)c2)cc1C`: the max response, negative = inhibition is 2.81% (inactive).
For `Cc1cc(C)cc(NS(=O)(=O)c2cc3c(cc2C)NC(=O)CO3)c1`, the max response, negative = inhibition is -6.49% (inactive).
With `O=c1[nH]c(/C=C\c2cccc(C(F)(F)F)c2)nc(O)c1[N+](=O)[O-]`, the Potency is 44.7 µM (active).
In the case of `CCOc1ccc(NC(=O)CSc2c3c(nc4ccccc24)CCCC3)cc1`, the max response, negative = inhibition is 0.351% (inactive).
Take `CC(Sc1nnnn1C1CCCCC1)C(=O)O` (stereo unspecified): the Potency was 79.4 µM (active).
As for `CCOC(=O)NNc1cc(C(F)(F)F)ccn1`, the max response, negative = inhibition was -1.56% (inactive).
On to `Cn1c(=O)[nH]c(=O)c2c1nc(NCCc1ccccc1)n2Cc1ccc(F)cc1`, for which the max response, negative = inhibition is -22.7% (inactive).
With `O=C(CSc1nc(-c2ccccc2)cs1)Nc1cccc([N+](=O)[O-])c1`, the max response, negative = inhibition is -15.3% (inactive).
Take `CCc1ccccc1NC(=O)CSc1nc(C)c(C(=O)Nc2ccccc2)c(-c2ccc(Cl)cc2)c1C#N`: the max response, negative = inhibition is 5.32% (inactive).
Regarding `O=C(CN1CCOCC1)N/N=C/c1ccc(-c2ccc(Br)cc2)o1`, the max response, negative = inhibition was 13.8% (inactive).
Take `Fc1ccc(Nc2nnns2)cc1`: the Potency was 79.4 µM (active).
`CCOc1ccc(S(=O)(=O)NCCC(=O)NCC2CCCO2)cc1` (stereo unspecified): the max response, negative = inhibition is -3.32% (inactive).
Turning to `CC1(C)O[C@@H]2C[C@@H]3[C@H]4C[C@@H](F)C5=CC(=O)C=C[C@]5(C)[C@@]4(F)[C@@H](O)C[C@]3(C)[C@]2(C(=O)CO)O1`, the max response, negative = inhibition was 1.68% (inactive).
With `CCCCOc1ccc(CN2C(=O)C(=O)c3cc(Br)cc(C)c32)cc1OC`, the Potency was 14.1 µM (active).
In the case of `Cc1ccc(N2CCN(C(=O)c3cccs3)CC2)c(C)c1`, the max response, negative = inhibition is 7.64% (inactive).
In the case of `Cc1ccc(-n2c(SCC(=O)c3ccccc3)nc3c([nH]c4ccccc43)c2=O)cc1`, the max response, negative = inhibition was 23.5% (inactive).
For `O=C(/C=C/Sc1ncn[nH]1)c1ccc(Cl)cc1`, the Potency was 39.8 µM (active).
On to `COc1ccc(-c2nc3cnc(Oc4ccccc4)nc3n(Cc3cccs3)c2=O)cc1`, for which the max response, negative = inhibition was -0.524% (inactive).
As for `CN(C)c1cccc(C(=O)Nc2nc3ccc(S(=O)(=O)NC(C)(C)C)cc3s2)c1`, the max response, negative = inhibition was 8.63% (inactive).
Still for that read-out and setting: for `COC(=O)c1cc(NC(=O)CCc2c(C)nc3c4c(C)cc(C)nc4nn3c2C)cc(C(=O)OC)c1` the value was -12% (inactive).
As for `Cc1c(S(=O)(=O)O)oc2c1C(=O)C(=O)c1c-2ccc2c1CCCC2(C)C`, the Potency was 8.91 µM (active).
`CCc1ccccc1OCCSc1nc(-c2cccs2)nc2cc(=O)[nH]n12`: the max response, negative = inhibition is -2.15% (inactive).
On to `COc1ccccc1CNC(=O)CCCCn1c(=O)c2ccccc2n(CC(=O)Nc2cc(Cl)ccc2C)c1=O`, for which the max response, negative = inhibition is -8.69% (inactive).
Turning to `C[C@@H]1C[C@H]2[C@@H]3C[C@H](F)C4=CC(=O)C=C[C@@]4(C)[C@]3(F)[C@H](O)C[C@]2(C)[C@@]1(O)C(=O)CO`, the max response, negative = inhibition is -2.08% (inactive).
As to `CCOc1ccc2nc(N3CCCC(C(=O)Nc4cc(C)ccc4C)C3)sc2c1` (stereo unspecified), the max response, negative = inhibition was 5.91% (inactive).
Regarding `COc1cc(OC)c(C2C=C(C(=O)O)Nc3ncnn32)cc1OC` (stereo unspecified), the max response, negative = inhibition is -29.8% (inactive).
Consider `CC(C)(C)c1nnc(NC(=O)C2c3ccccc3Oc3ccccc32)s1`, for which the Potency is 35.5 µM (active).
